Screening data deposited in PubChem by National Center for Advancing Translational Sciences (NCATS).
Shown is part of a subset that was picked to be rich in hits.
HT1080 IDH1KD tx – toxicity to HT-1080 IDH1 knockdown cells (counter line) | HT-1080 IDH1 knockdown viability, ATP luminescence, 48 h | Potency, µM (top dose mostly 46.1 µM), for the others: at the highest dose activity, negative = toxicity, hits mostly cytotoxic | 2% of 360,000 active;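 further: potency means the concentration at half of the fitted maximal effect; 0% = DMSO wells and -100% = cell-free medium wells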
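In this qHTS, HT-1080 cells depleted of IDH1 are exposed for 48 h at 37 °C to compound titrations. Toxicity is scored from CellTiter-Glo luminescence, with DMSO as full viability and medium alone as none.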
IL-1B inflam inh – inflammasome signaling inhibition, IL-1 beta readout. THP-1 LPS/ATP IL-1B secretion, AlphaLISA, 16 h; hits give low values. activity change, % at 57.5 µM. 4.7% of 360,000 active; in the data active means activity change below about -50%; inconclusive means mostly about -30% to -49%
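THP-1 cells pretreated 1 hr with compounds (up to 57.5 uM final), then stimulated with LPS (250 ng/mL final) plus ATP (1.25 mM final); secreted IL-1B measured by AlphaLISA after 16 hr, decreased signal indicating inhibition.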
HT1080NT lethal – kills 2HG-producing HT-1080-NT fibrosarcoma cells | HT-1080-NT fibrosarcoma viability, CellTiter-Glo ATP luminescence, 48 h | Potency, µM (doses to about 46.1 µM), for the others: top-dose activity, negative = less viability, most hits filed as cytotoxic | 1.6% of 360,000 active | AID 686970;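 further: NT is the 2HG producing partner of a matched IDH1 knockdown line; potency means the concentration at half of the fitted maximal effect; 0% = DMSO-treated cells and -100% = media-only wells without cells; nearly all actives have a fitted effect of over 55% in size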
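HT-1080-NT; 750 cells/well; 5% FBS RPMI; 48 h compound, 37 degrees C; CellTiter-Glo luminescence; curve fitting and curve-class assignment.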
ALOX12 inh – inhibitors of human 12S-lipoxygenase ALOX12; P18054; purified 12hLO, xylenol orange hydroperoxide absorbance; Potency, µM (highest dose often 108 µM), inactives show at the highest dose activity change, negative = inhibition, hits mostly inhibitors; 1.1% of 580,000 active; AID 1671190; further: potency means the concentration at half of the fitted maximal effect
Target sequence (P18054 whole entry, looked up): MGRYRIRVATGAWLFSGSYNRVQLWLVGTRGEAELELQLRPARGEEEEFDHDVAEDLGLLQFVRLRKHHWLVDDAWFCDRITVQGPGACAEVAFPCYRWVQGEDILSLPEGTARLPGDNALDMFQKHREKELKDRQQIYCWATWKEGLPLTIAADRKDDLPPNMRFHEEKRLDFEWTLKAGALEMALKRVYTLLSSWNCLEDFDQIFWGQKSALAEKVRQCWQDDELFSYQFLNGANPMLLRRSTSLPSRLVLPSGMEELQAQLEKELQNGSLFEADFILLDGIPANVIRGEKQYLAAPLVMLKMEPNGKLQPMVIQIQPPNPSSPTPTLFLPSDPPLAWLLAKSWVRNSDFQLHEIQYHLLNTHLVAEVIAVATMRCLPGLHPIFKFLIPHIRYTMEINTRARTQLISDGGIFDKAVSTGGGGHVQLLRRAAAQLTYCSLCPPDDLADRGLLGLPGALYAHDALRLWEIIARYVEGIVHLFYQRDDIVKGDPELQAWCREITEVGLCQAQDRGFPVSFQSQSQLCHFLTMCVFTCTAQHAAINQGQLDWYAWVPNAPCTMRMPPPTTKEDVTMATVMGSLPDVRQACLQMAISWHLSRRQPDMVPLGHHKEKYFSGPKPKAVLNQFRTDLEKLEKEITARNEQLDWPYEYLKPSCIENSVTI
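Hydroperoxide product was detected by ferrous iron/xylenol orange as the 573 to 405 nm absorbance ratio. Arachidonic acid at 40 uM (final) was turned over for 30 min at room temperature by 150 nM human 12hLO, pH 7.0 Hepes buffer, after 15 min compound preincubation.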
DT40 TDP1 CPT – growth inhibition of DT40 Tdp1-/-;hTDP1 cells with camptothecin (screen for TDP1 inhibitors). chicken DT40 Tdp1-/-;hTDP1 cells + 20 nM CPT, ATP luminescence, 48 h. Potency, µM (top dose mostly 46.2 µM), for inactives: top-dose activity change, negative = growth inhibition, hits mostly inhibitors. 12% of 420,000 active. AID 686979; further: potency means the concentration at half of the fitted maximal effect; nearly all actives have a fitted effect of over 55% in size
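Chicken DT40 Tdp1-/- cells complemented with human TDP1, 400 cells/well, exposed to compounds plus 20 nM camptothecin for at least 48 h at 37 C; viability read as ATP content by CellTiter-Glo luminescence.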
DT40 TDP1 no CPT – qHTS for Inhibitors of human tyrosyl-DNA phosphodiesterase 1 (TDP1): qHTS in cells in absence of CPT. Potency, µM (series often up to 46.2 µM), for the others: top-dose activity change, negative = growth inhibition, usual class: inhibitors. 15% of 420,000 active. DT40 Tdp1-/- hTDP1 cells, no CPT, ATP luminescence, 48 h. AID 686978, 2013; further: potency means the concentration at half of the fitted maximal effect; nearly all actives have a fitted effect of over 55% in size
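Stably hTDP1-transfected Tdp1-null chicken DT40 cells were treated with library compounds minus camptothecin and grown for at least 48 hr at 37 °C, after which cellular ATP was quantified by luminescence.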
The depositor's hits bear a star; ? = inconclusive; · = no result given; [ ] = remark or other dose. Unless noted, the call rests on the fitted dose curve; in most records, active means well fitted curve in the direction sought with a large enough effect; inconclusive means small, poorly fitted or top-dose-only effect, or another doubt; inactive means no such curve, though single readings can be large; an effect the other way counts as inactive or inconclusive. Unless noted, on the % scale 0 is the no-effect control and ±100 the full control effect.

SMILES | HT1080 IDH1KD tx | IL-1B inflam inh | HT1080NT lethal | ALOX12 inh | DT40 TDP1 CPT | DT40 TDP1 no CPT
CCc1ccc(NC(=O)Cn2c(=O)n(-c3ccccc3)c(=O)c3ccc(C(=O)NCc4ccc5c(c4)OCO5)cc32)cc1 | · | · | · | -23% | ? | ?
Cc1ccc(C(=O)CC2(O)C(=O)N(Cc3ccccc3F)c3ccccc32)cc1 (stereo not given) | · | · | · | -14% | ? | ?
CC(C)CCOc1ccccc1C(N)=O | 3% | 19 | -2% | 0% | -26% | ?
CC(C)Nc1ncnc(N)c1[N+](=O)[O-] | · | · | · | -3% | · | ·
CC(=O)N1CCc2cc(S(=O)(=O)NC(CC(C)C)C(=O)NCCc3ccccc3)ccc21 (stereo not given) | · | · | · | 3% | -10% | 6%
O=C(Cc1ccc([N+](=O)[O-])cc1)Nc1cc(C(F)(F)F)cc(C(F)(F)F)c1 | ? | · | -27% | 135% | 4.1µM* | 6.5µM*
COc1ccc(NC(=O)Cn2cc(S(=O)(=O)Cc3ccc(F)cc3)c3ccccc32)cc1OC | · | · | · | 50µM* | ? | ?
Cc1cccc(N(CC(=O)N/N=C/c2cc([N+](=O)[O-])ccc2Cl)S(C)(=O)=O)c1C | 5% | -13 | 2% | · | ? | 21µM*
CCCOc1ccc(CSC(=N)N)cc1C(=O)OC | -10% | -57* | -10% | 12% | ? | ?
COCOCCn1cc(CN2CCS(=O)(=O)N(Cc3ccc(-c4ccc(Cl)nc4)cc3)C(CC(C)C)C2=O)nn1 (stereo not given) | 2% | -7 | -26% | -21% | ? | ?
Cc1nn(C(C)C(=O)Nc2cccc(F)c2)c(=O)c2c1sc1ccccc12 (stereo not given) | · | · | · | -20% | -17% | ?
N#Cc1ccc(CN2C[C@@H](NC(=O)c3cccnc3)C[C@H]2CO)cc1 | · | · | · | -9% | · | ·
COc1ccc2c(c1)CCc1c(C(=O)NCc3ccc(Cl)cc3)noc1-2 | 13% | 31 | 20% | 2% | 0% | -12%
COC(=O)c1ccc(OC(=O)c2ccc(N(C)C)cc2)cc1 | · | · | · | -1% | · | ·
COc1ccc(CCNS(=O)(=O)c2ccc(F)c(C(=O)Nc3ccc(Cl)cc3)c2)cc1OC | · | · | · | -18% | 29µM* | 21µM*
COCCCN1C(=O)C(CC(=O)NC2CCCCC2)CC(C(=O)N2CCCCCC2)=C1C (stereo not given) | -6% | · | -15% | 7% | 18% | 13%
Cc1ccc(C(C)C)c(OCCCn2ccnc2C)c1 | -1% | -16 | -11% | ? | 16µM* | 29µM*
CC(C)c1noc(CC2CCN(C(=O)c3ccc(F)c(Cl)c3)CC2)n1 | · | · | · | 19% | · | ·
CCOc1ccc2cc(-c3csc(Nc4ccccc4F)n3)c(=O)oc2c1 | · | · | · | -7% | · | ·
O=C(NCCc1ccccc1)c1ccc2c(c1)N(Cc1ccc(F)cc1Cl)C(=O)CS2 | · | · | · | 0% | -27% | -25%
CC(C)(C)NC(=O)NC(=O)C[n+]1ccc(Cc2ccc([N+](=O)[O-])cc2)cc1 | -23% | ? | -18% | 12% | 4.1µM* | 2.1µM*
CN1CCN(S(=O)(=O)c2cccc(C(=O)N3CCN(c4ccccc4)CC3)c2)CC1 | 0% | 3 | 0% | 12% | -18% | 13%
S=C(NCC1CCCO1)N1CCN(c2nc(-c3ccccc3)cs2)CC1 (stereo not given) | -29% | -58* | -15% | 1% | ? | ?
CCOC(=O)c1[nH]c2ccc(F)cc2c1NC(=O)c1cc(OC)c(OC)c(OC)c1 | -4% | -4 | -5% | -16% | ? | 23µM*
Cc1ccc(NC(=O)CC2SC3=NCCN3C2=O)cc1 (stereo not given) | 1% | 6 | 12% | -17% | ? | ?
SMILES | HT1080 IDH1KD tx | IL-1B inflam inh | HT1080NT lethal | ALOX12 inh | DT40 TDP1 CPT | DT40 TDP1 no CPT
CC(=O)NC(Cc1c[nH]c2ccccc12)C(=O)OCC(=O)Nc1ccc2c(c1)OCO2 (stereo not given) | 2% | 9 | 2% | 0% | 2% | -6%
CSc1nc2ccc(NC(=O)c3nn(C(C)C)c(=O)c4ccccc34)cc2s1 | 0% | -52* | -3% | 19% | 18µM* | ?
CCOC(=O)c1ccc2c(c1)n(CC)c(/C=C/Nc1ccccc1)[n+]2CC | -11% | 0 | -5% | ? | 18µM* | 12µM*
O=C(Cn1cc(/C=C2\NC(=O)N(Cc3ccccc3)C2=O)c2ccccc21)N1CCOCC1 | · | · | · | -12% | · | ·
Cc1noc([C@@H]2CN(C(=O)c3cccc(C(F)(F)F)c3)C[C@H]2C(N)=O)n1 | · | · | · | 30% | · | ·
CCOC(=O)c1cc(-c2ccc([N+](=O)[O-])cc2)nc2c1c(=O)[nH]c(=O)n2Cc1ccccc1 | -9% | 30 | 1% | -20% | 7.3µM* | 5.8µM*
COCCCNC(=O)Cc1csc2nc(C)c(-c3cc(C)n(-c4ccccc4F)n3)c(=O)n12 | · | · | · | 19% | · | ·
COCCCn1c(=N)c(C(=O)NC2CCCC2)cc2c(=O)n3cccc(C)c3nc21 | · | · | · | ? | ? | 23µM*
CCCCCCNC(=O)CCc1c(C)c2ccc(C)cc2oc1=O | · | · | · | 35% | · | ·
COCC(=O)NC1CCC12CCN(C(=O)Cc1cccc(F)c1)CC2 (stereo not given) | · | · | · | -1% | · | ·
CNC(=O)[C@@H](c1ccccc1)N1CCC[C@H]1C(=O)NC1CCOCC1 | · | · | · | 20%[176 µM] | · | ·
C/C(=N\NC(=O)c1ccc(Cl)cc1)c1cccs1 | -8% | -63* | 1% | 15% | -17% | ?
COc1ccccc1CCC(=O)Nc1ccc(OC)c(S(=O)(=O)N2CCCCC2)c1 | -4% | 6 | -1% | -5% | ? | -27%
CN1CCCCC(CC(=O)NCCc2ccccc2)C1=O (stereo not given) | · | · | · | 39% | · | ·
CCC(CC)C(=O)Nc1nn2c(CC(C)C)nnc2s1 | · | · | · | 16µM* | · | ·
Cc1cccc2sc(NC(=O)C3CC3)nc12 | 4% | 6 | 5% | 7% | 3% | -1%
CCN(CC)C(=O)Cn1ncc2c([nH]c3ccccc32)c1=O | · | · | · | -15% | -12% | -8%
Cc1nc(-n2nc(C)c(CCC(C)C)c2C)sc1C(=O)Nc1cccc(Cl)c1 | · | · | · | -15% | ? | ?
CCc1ccc(C(O)c2ncc(-c3ccccc3OC)[nH]2)cc1 (stereo not given) | -11% | 33 | 0% | -3% | 23µM* | 18µM*
COc1ccccc1-c1cc2nc(-c3ccccc3)cc(N3CCN(C(=O)c4ccco4)CC3)n2n1 | 4% | 14 | 0% | ? | 12µM* | 6.5µM*
